Experimental data: PubChem BioAssay (NCATS)
Results filed as inconclusive are left out. Activity calls are given as the source filed them. The call rests on the fitted dose curve; in most records, active means well fitted inhibition curve with a large enough effect; inconclusive means small, poorly fitted or top-dose-only effect; inactive means flat fitted curve, though single readings scatter.

Tests used:
Assay in all cases: qHTS profiling for inhibitors of Plasmodium falciparum proliferation (AID 504749); further: nearly all actives have a fitted effect of over 60% in size
Conditions in all cases: P. falciparum in erythrocytes, SYBR Green DNA, 72 h; series mostly up to 28.7 µM
[1] = tested on: CP325
Procedure, shortened: (§1)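 SYBR Green fluorescence of parasite DNA, read after lysis and overnight dark incubation, measured growth over 72 h in erythrocyte culture at 0.3% parasitemia and 2.5% hematocrit. Data normalised to DMSO and 0.29 uM artemisinin, with plate-drift correction.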

[2] = tested on: CP329
Procedure, shortened: as §1

[3] = tested on: CP335
Procedure, shortened: as §1

[4] = tested on: DFO2036
Procedure, shortened: as §1

[5] = tested on: DIV14
Procedure, shortened: as §1

[6] = tested on: DIV17
Procedure, shortened: as §1

[7] = tested on: DIV30
Procedure, shortened: as §1

[8] = tested on: Dd2
Procedure, shortened: as §1

[9] = tested on: ECU
Procedure, shortened: as §1

[10] = tested on: FAB9
Procedure, shortened: as §1

[11] = tested on: GB4
Procedure, shortened: as §1

[12] = tested on: HB3
Procedure, shortened: as §1

[13] = tested on: ICS
Procedure, shortened: as §1

[14] = tested on: JCK
Procedure, shortened: as §1

[15] = tested on: N140
Procedure, shortened: as §1

[16] = tested on: P93_24
Procedure, shortened: as §1

[17] = tested on: P94_40
Procedure, shortened: as §1

[18] = tested on: PAD
Procedure, shortened: as §1

[19] = tested on: PC15
Procedure, shortened: as §1

[20] = tested on: PC26
Procedure, shortened: as §1

Measured: Potency
Potency means the concentration at half of the fitted maximal effect.

C#CCN[C@@H]1CCc2ccccc21
inactive: all assays above

CNC1CCCN(c2c(F)cc3c(=O)c(C(=O)O)cn(C4CC4)c3c2OC)C1 (stereo not given)
inactive: all assays above

O=S(=O)(O)CCS
inactive: all assays above

COc1ncnc(NS(=O)(=O)c2ccc(N)cc2)c1OC
inactive: all assays above

O=NN(CCCl)C(=O)NC1CCCCC1
inactive: all assays above

CC(C)NCC(O)c1ccc(NS(C)(=O)=O)cc1 (stereo not given)
inactive: all assays above

CCc1c2c(nc3ccc(OC(=O)N4CCC(N5CCCCC5)CC4)cc13)-c1cc3c(c(=O)n1C2)COC(=O)[C@]3(O)CC
inactive: all assays above

CN(C)c1ccc(C(=C2C=CC(=[N+](C)C)C=C2)c2ccc(N(C)C)cc2)cc1
active: [1] 478 nM | [2] 601 nM | [3] 301 nM | [4] 199 nM | [5] 478 nM | [6] 601 nM | [7] 478 nM | [8] 158 nM | [9] 355 nM | [10] 355 nM | [11] 239 nM | [12] 631 nM | [13] 251 nM | [14] 631 nM | [15] 355 nM | [16] 316 nM | [17] 282 nM | [18] 355 nM | [19] 708 nM | [20] 849 nM

O=C(O)c1cc(=O)[nH]c(=O)[nH]1
inactive: all assays above

CCc1cc(C(N)=S)ccn1
inactive: all assays above

CCCc1cc(C(N)=S)ccn1
inactive: all assays above

Cc1cccc(N(C)C(=S)Oc2ccc3ccccc3c2)c1
inactive: all assays above

COc1ccc2cc3[n+](cc2c1OC)CCc1cc2c(cc1-3)OCO2
active: [1] 953 nM | [2] 953 nM | [3] 953 nM | [4] 891 nM | [5] 849 nM | [6] 1070 nM | [7] 1350 nM | [8] 794 nM | [9] 1410 nM | [10] 708 nM | [11] 675 nM | [12] 1780 nM | [13] 1120 nM | [14] 3160 nM | [15] 1260 nM | [16] 562 nM | [17] 447 nM | [18] 1000 nM | [19] 2240 nM | [20] 1900 nM

Cc1ccnc2c1NC(=O)c1cccnc1N2C1CC1
inactive: all assays above

Nc1nc(N)nc(-c2cc(Cl)ccc2Cl)n1
inactive: all assays above

Cc1ncc([N+](=O)[O-])n1CCO
inactive: all assays above

N=C(N)c1ccc(OCCCCCOc2ccc(C(=N)N)cc2)cc1
active: [1] 1070 nM | [2] 849 nM | [3] 1350 nM | [4] 1000 nM | [5] 269 nM | [6] 426 nM | [7] 1690 nM | [8] 501 nM | [9] 2000 nM | [10] 794 nM | [11] 338 nM | [12] 1260 nM | [13] 1000 nM | [14] 2510 nM | [15] 1000 nM | [16] 631 nM | [17] 1410 nM | [18] 1410 nM | [19] 355 nM | [20] 953 nM

NCCCC(O)(P(=O)(O)O)P(=O)(O)O
inactive: all assays above

Cc1noc(NS(=O)(=O)c2ccc(N)cc2)c1C
inactive: all assays above

Cc1cccc(Nc2ccncc2S(=O)(=O)NC(=O)NC(C)C)c1
inactive: all assays above

COc1cc(NCc2ccc3nc(N)nc(N)c3c2C)cc(OC)c1OC
active: [1] 953 nM | [2] 379 nM | [3] 151 nM | [4] 355 nM | [5] 169 nM | [6] 239 nM | [7] 4780 nM | [8] 631 nM | [9] 5 nM | [10] 4.5 nM | [11] 1.5 nM | [12] 31.6 nM | [13] 794 nM | [14] 7080 nM | [15] 447 nM | [16] 398 nM | [17] 891 nM | [18] 316 nM | [19] 316 nM | [20] 675 nM

CN(CCOc1ccc(CC2SC(=O)NC2=O)cc1)c1ccccn1 (stereo not given)
inactive: all assays above

CCCN[C@H]1CCc2nc(N)sc2C1
inactive: all assays above
